# Mdm2 MdmX PPI – inhibitors of human Mdm2-MdmX association, primary screen, cell-based, luminescence, split luciferase, SaOS-2, uHTS; Protein Mdm4 (Homo sapiens) + E3 ubiquitin-protein ligase Mdm2 (Homo sapiens), …; SaOS-2 split-luciferase Mdm2/MdmX complementation; inhibition, % at 8 µM; 330,000 tested, 3% active; AID 485346, 2010;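 active = inhibition of at least 50% at 8 µM in the primary screen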
# Gli-Sufu block – Gli-Sufu pathway antagonists, primary screen, luciferase luminescence, Sufu-KO-LIGHT cells, uHTS; 340,000 tested, 0.74% active; Sufu-KO-LIGHT fibroblasts, Gli luciferase reporter luminescence; inhibition, % at 5 µM;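 active = inhibition above about 55%, limit read from the data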
# CSC inhib – cancer stem cell viability inhibitors, primary screen, luminescence | 300,000 tested, 1.1% active | cancer stem cell-like cells viability | AID 2717, 2010 | inhibition, % at 7.5 µM; in the data active = inhibition above about 75%; tested in HMLE shEcad cells
# Beta apoptosis – inhibitors of cytokine-induced beta cell apoptosis, primary screen, luminescence | INS-1E cytokine-induced death, ATP luminescence, 48 h; percent of positive-control rescue, neutral wells zero | protection from apoptosis, % (no concentration beside the values) | 300,000 tested, 0.8% active | AID 435005, 2010;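 active = Every replicate reaches about 75%, or at least half do and their mean reaches it too, limit read from the data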;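 also: higher means more ATP so stronger rescue from cytokine killing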
# MPTP inh – mitochondrial permeability transition pore inhibitors, primary screen, biochemical, isolated mouse mitochondria, absorbance; Ca2+ swelling absorbance, 30 min; inhibition, % at 10 µM; 360,000 tested, 1.4% active; AID 602449, 2012;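 active = inhibition of 50% or more, scaled per plate between neutral and stimulator controls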
# GRIN3A LBD mod – binders of NR3A ligand-binding domain, primary screen, biophysical, differential scanning fluorimetry, uHTS; Glutamate receptor ionotropic, NMDA 3A (GRIN3A) ligand-binding domain; NR3A LBD differential scanning fluorimetry, Tm shift; 0% = protein alone, 100% = glycine-bound protein; Tm shift relative to glycine control, % at 25 µM; 340,000 tested, 2.5% active;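 active = melting temperature shift of at least 10% of the positive control shift, at one fixed dose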
# Rh123 counter – fluorescence retest of MPTP screen hits in isolated mitochondria, single concentration. shares compounds with MPTP inh. membrane potential, Rhodamine 123 fluorescence. 5,000 tested, 78% active. inhibition, % at 10 µM; in the data active = inhibition above about 22%
# MPTP abs DR – mitochondrial permeability transition pore inhibitors, dose response, biochemical, absorbance, uHTS hits; shares compounds with MPTP inh; isolated mitochondria swelling; IC50, µM; 780 tested, 58% active; in the data active = IC50 below about 20 µM
# MPTP cs DR – fluorescent counter-screen in isolated mitochondria, dose response, counter-screen for MPTP inhibitor project, biochemical, fluorescence, uHTS hits; shares compounds with MPTP inh; isolated mitochondria counterscreen, fluorescence read-out; IC50, µM; 780 tested, 49% active; AID 651564, 2012; in the data active = IC50 below about 80 µM
# Hits are given with their value; 0 = inactive; ? = inconclusive; - = not tested or not shown. This is a sample that favours compounds with a hit; in the whole collection about 6.6% have one here.
SMILES,Mdm2 MdmX PPI,Gli-Sufu block,CSC inhib,Beta apoptosis,MPTP inh,GRIN3A LBD mod,Rh123 counter,others
O=C(Nc1ccc(Cl)c(Cl)c1)Nc1ccccc1NS(=O)(=O)c1cccs1,0,0,99,0,87,34,92,
Cc1noc(C)c1C(=O)Nc1nc2ccc(Cl)cc2s1,0,0,0,0,0,0,-,
Cc1nc2cc(NC(=O)Nc3ccc(Br)cc3)ccc2o1,0,0,0,0,82,34,83,
CCOC(=O)c1ccc(NC(=S)NCCC2=CCCCC2)cc1,0,0,0,0,77,13,86,
Cc1ccc(OCC(=O)N2N=C(C(F)(F)F)CC2(O)C(C)(C)C)cc1C (stereo not drawn),0,0,0,0,79,0,65,
COC(=O)c1ccc2[nH]c(C3(O)CCCCC3)c(C)c2c1,0,0,0,0,0,0,-,
Cc1ccc(-c2nnc(SCC(=O)N(C)C)nc2-c2ccc(C)cc2)cc1,0,0,0,0,73,0,0,MPTP abs DR=17;MPTP cs DR=0
CCOC(=O)c1c(NC(=O)COC(=O)c2cc(OC)c(OC)cc2[N+](=O)[O-])sc(C)c1CC,0,0,0,0,0,0,-,
Cc1ccc(NS(=O)(=O)c2cccc(C(=O)N(C)Cc3cccs3)c2)cc1,0,0,0,0,0,0,-,
CCn1cc(CN2CCCC(C(=O)c3ccc(-c4ccccc4)cc3)C2)cn1 (stereo not drawn),0,0,0,-,58,0,0,MPTP abs DR=19;MPTP cs DR=26
COCCN1C(=O)CN(S(C)(=O)=O)CC1(C)C(=O)NC(C)C (stereo not drawn),-,-,-,-,0,-,-,
CCNC(=O)C1(C)CCCN1C(=O)c1ccc(C#N)cc1 (stereo not drawn),-,-,-,-,0,-,-,
CCOc1ccc(N2CC(C(=O)Nc3cc(S(=O)(=O)N4CCCCC4)ccc3C)CC2=O)cc1 (stereo not drawn),0,0,0,0,0,0,-,
COC(=O)c1c(NC(=O)C2CCCCC2)sc2c1CCN(C(C)C)C2,0,0,0,0,55,0,0,MPTP abs DR=0;MPTP cs DR=0
COc1ccc(NC(=O)Cn2nnc(C(=O)NCc3cccs3)c2N)cc1OC,0,0,0,-,0,0,-,
CC(Oc1ccc(Cl)cc1Cl)C(=O)Nc1ccc2oc(-c3ccncc3)nc2c1 (stereo not drawn),0,0,0,0,74.1,0,82.8,
O=C1Cc2ccccc2Sc2cc(OCCCN3CCCCC3)ccc21,0,0,0,0,71,0,0,MPTP abs DR=9.9;MPTP cs DR=0
O=[N+]([O-])c1ccc(NN=Cc2cc(Br)ccc2O)nc1,-,0,-,-,75,31,59,
COC(=O)[C@@]1(Cc2ccc(F)cc2)[C@H]2c3cc(C(=O)N(C)C)n(Cc4ccc(OC)c(OC)c4)c3C[C@H]2CN1C(=O)c1ccccc1,0,0,0,0,-,0,-,
CCSC1=N/C(=C\c2ccc3c(c2)OCO3)C(=O)S1,0,0,0,0,0,0,-,
O=C(Nc1cc(Sc2ccccn2)cc([N+](=O)[O-])c1)c1cccc(F)c1,0,0,0,84,97,0,70,
CCCCn1nc(C(=O)N(C)Cc2nc3ccccc3c(=O)[nH]2)c2ccccc2c1=O,-,-,-,-,0,-,-,
CCC(=O)N(Cc1cc(=O)[nH]c2ccccc12)c1ccccc1,0,0,0,0,0,0,-,
O=C(Nc1ccc(Cl)c(Cl)c1)O/N=C/c1ccncc1,0,0,75.3,0,104.0,29.1,78.4,
C/C=C(\C)C(=O)Nc1cccc(C2=NOC3(C2)C[C@H](C(N)=O)N(C(=O)C(c2ccccc2)c2ccccc2)C3)c1 (stereo partly drawn),0,0,0,0,0,0,-,
SMILES,Mdm2 MdmX PPI,Gli-Sufu block,CSC inhib,Beta apoptosis,MPTP inh,GRIN3A LBD mod,Rh123 counter,others
COc1ccccc1C(=O)Nc1ccc(OCC(=O)N2CC(C)OC(C)C2)cc1 (stereo not drawn),0,0,0,0,0,0,-,
CCN1CCN(C(=O)C23CCC(C)(C(=O)C2Br)C3(C)C)CC1 (stereo not drawn),0,0,0,0,0,0,-,
COc1ccc(CNC(=O)C2CCN(S(=O)(=O)c3ccc4c(c3)N(C(C)=O)CCO4)CC2)cc1,0,0,0,0,0,0,-,
CCCn1c(=O)[nH]c(=O)c2c1nc(-c1ccc(OC(F)F)c(OC)c1)n2CCOC,0,0,0,0,80,0,0,MPTP abs DR=0;MPTP cs DR=0
CCOC(=O)C(=O)Nc1ccc(Oc2ccccc2)cc1,0,0,0,0,0,0,-,
COc1ccc(Cl)cc1NC(=S)NCCSc1ccc(C)cc1,0,0,0,0,82.1,25.4,81.1,
CCCCC/C=N/NC(=O)c1[nH]c2ccc([N+](=O)[O-])cc2c1C,0,0,0,-,76.2,0,72.7,
O=C(N/N=C/c1ccco1)C1CC1c1ccccc1 (stereo not drawn),0,0,0,0,0,0,-,
CC1(C(=O)NS(=O)(=O)c2cccc(C#N)c2)CCN1C(=O)CC1CCCC1 (stereo not drawn),-,-,-,-,0,-,-,
N#C/C(=C(/O)CCl)c1nc2c(s1)CCc1ccccc1-2,0,0,0,0,55,0,78,
O=C(c1ccc(F)c(S(=O)(=O)N2CCOCC2)c1)N1CCN(c2ccc(F)cc2)CC1,0,0,-,?,0,0,-,
CCOc1ccccc1NC(=O)C(OC(=O)c1ccc(O)cc1)c1ccccc1 (stereo not drawn),0,0,0,0,89,26,86,
CCOCCn1c(=NC(=O)c2cc3ccccc3oc2=O)sc2cc(S(N)(=O)=O)ccc21,0,0,0,0,0,0,-,
Cc1ccc2c(c1)c1c3n2CCN(C(=O)CN2CCN(C)CC2)C3CCC1 (stereo not drawn),0,0,0,0,75,0,0,MPTP abs DR=20;MPTP cs DR=0
CN(C)CCCN(C(=O)c1ccc(S(=O)(=O)N2CCc3ccccc3C2)cc1)c1nc2c(F)cc(F)cc2s1,0,0,0,-,90.9,-,0,
C[C@H](CO)N1C[C@H](C)[C@@H](CN(C)S(=O)(=O)c2cccs2)OCc2cnnn2CCCC1=O,-,-,-,-,0,-,-,
COc1cc(CN2CCC(CO)(CCOc3ccccc3)CC2)cc(OC)c1OC,0,0,-,0,0,0,-,
O=C(Nc1cccc(Cl)c1)O/N=C\c1ccncc1,0,0,0,0,82.4,0,93.2,
O=C1c2ccccc2C2=Nc3ccccc3SC(c3cccc(F)c3)C12 (stereo not drawn),0,0,0,0,81,0,66,
Cc1ccc(NC(=O)c2cc3ccccc3cc2O)cc1,0,0,0,0,70,22,73,
